Source: PubChem BioAssay AID1159580 (chemical genetic matrix, 2015)
Screen size: about 5,500 compounds; about 2,000 (36%) were called active. About 18% were inconclusive and are not listed. Rule as the data show it: active = normalized growth mostly below about 0.91 (no sharp cut-off); inconclusive = no clear call, values can overlap the other calls; inactive = mostly above about 0.92. The list shows a part of the results.

Assay: chemical genetic growth profiling, strain panel (AID 1159580);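 also: tested at 20 µM; growth read once vehicle control cultures reached saturation at 30 °C; 1 = growth at the plate median or of vehicle wells; lower values mean less growth of the strain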
Settings: S. cerevisiae deletion strains, growth OD

Measured: normalized growth

C=C(C)[C@H]1CN[C@H](C(=O)O)[C@H]1CC(=O)O
inactive: locus YAL040C, strain CLN3, hits give low values 1.02 | locus YCL061C, strain MRC1 (second series), hits give low values 1 | locus YDR363W, strain ESC2, hits give low values 1.03 | locus YER002W, strain NOP16, hits give low values 1.01 | locus YMR307W, strain GAS1, hits give low values 1 | locus YNL128W, strain TEP1, hits give low values 1 | locus YNL175C, strain NOP13, hits give low values 1.02 | locus YNL197C, strain WHI3, hits give low values 1.02 | locus YNL224C, strain SQS1, hits give low values 1 | locus YOR083W, strain WHI5 (second series), hits give low values 1.03
